Data on two sequences can be found in paper PMC7862700, “An all-to-all approach to the identification of sequence-specific readers for epigenetic DNA modifications on cytosine”.

Experiment in all cases: DAPPL (digital affinity profiling via proximity ligation, sequencing); 10 mM Tris-HCl pH 7.5, 50 mM NaCl, 1 mM DTT, 4% glycerol, room temperature, 30 min; GST-TFs on glutathione beads, 16-mer random dsDNA library, 0.1% formaldehyde crosslink after washing; high values mean tight binding
Holding throughout (conditions): protein: recombinant; tags: N-terminal GST; dsDNA, one strand shown

Assay [1] concerns the target T1, ELK1 (Homo sapiens, UniProt P19419 1-428).
T1 sequence: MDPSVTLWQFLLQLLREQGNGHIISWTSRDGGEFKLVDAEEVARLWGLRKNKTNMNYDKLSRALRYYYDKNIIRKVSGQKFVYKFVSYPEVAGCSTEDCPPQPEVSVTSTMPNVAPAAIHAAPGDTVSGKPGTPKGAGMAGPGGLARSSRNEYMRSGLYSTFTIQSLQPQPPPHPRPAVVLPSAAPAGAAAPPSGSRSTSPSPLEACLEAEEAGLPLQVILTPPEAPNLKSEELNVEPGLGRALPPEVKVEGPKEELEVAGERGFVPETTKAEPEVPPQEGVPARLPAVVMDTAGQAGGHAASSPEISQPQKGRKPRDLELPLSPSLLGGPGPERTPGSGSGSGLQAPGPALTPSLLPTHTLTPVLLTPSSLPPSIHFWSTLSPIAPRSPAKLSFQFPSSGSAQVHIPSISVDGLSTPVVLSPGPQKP
The gist of the method:
(§1)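 Beads coated with glutathione captured GST-fused human transcription factors that had been expressed in yeast, and the factors were then given DNA barcodes and pooled with a tag-only sample. The pools were incubated with 200 nmole of a random double-stranded 16-mer DNA library in Tris/NaCl/DTT/glycerol buffer for 30 min at room temperature, washed, crosslinked with 0.1% formaldehyde and proximity-ligated with BsaI/T4 ligase at 37 °C for 1 h. PCR amplification and Illumina NextSeq500 sequencing came last. Binding signal is each hexamer's read frequency for a factor divided by its frequency for the tag-only sample.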

For assay [2], the target named is T2, GABPA (Homo sapiens, UniProt Q06546 1-454).
T2 sequence: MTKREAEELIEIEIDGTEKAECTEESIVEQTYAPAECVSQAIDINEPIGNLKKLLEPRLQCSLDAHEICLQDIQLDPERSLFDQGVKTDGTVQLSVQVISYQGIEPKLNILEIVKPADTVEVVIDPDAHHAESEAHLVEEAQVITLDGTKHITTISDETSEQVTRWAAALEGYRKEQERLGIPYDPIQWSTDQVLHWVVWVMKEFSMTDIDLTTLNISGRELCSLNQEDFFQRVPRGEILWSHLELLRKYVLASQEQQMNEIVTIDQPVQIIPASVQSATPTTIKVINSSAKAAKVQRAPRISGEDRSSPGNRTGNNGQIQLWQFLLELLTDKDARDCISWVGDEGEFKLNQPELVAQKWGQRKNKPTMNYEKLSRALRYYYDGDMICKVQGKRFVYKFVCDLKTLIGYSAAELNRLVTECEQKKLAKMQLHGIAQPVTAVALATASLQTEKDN
The gist of the method: as §1

In assay [3] the target is ELF1 (Homo sapiens, UniProt P32519 1-619). The gist of the method:
as §1

The target in assay [4] is T3, EHF (Homo sapiens, UniProt Q9NZC4 1-300).
T3 sequence: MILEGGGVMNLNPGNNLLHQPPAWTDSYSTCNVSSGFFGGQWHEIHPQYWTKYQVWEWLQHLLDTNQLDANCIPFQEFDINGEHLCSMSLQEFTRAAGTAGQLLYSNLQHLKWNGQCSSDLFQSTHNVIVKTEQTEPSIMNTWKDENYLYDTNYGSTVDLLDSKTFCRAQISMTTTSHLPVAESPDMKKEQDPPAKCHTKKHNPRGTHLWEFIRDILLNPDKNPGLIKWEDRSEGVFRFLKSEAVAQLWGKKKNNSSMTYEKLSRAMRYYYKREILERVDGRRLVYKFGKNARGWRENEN
The gist of the method:
as §1

Assay [5] deals with SPIB (Homo sapiens, UniProt Q01892 1-262). The gist of the method:
as §1

In assay [6] the target is T4, ELK3 (Homo sapiens, UniProt P41970 1-407).
T4 sequence: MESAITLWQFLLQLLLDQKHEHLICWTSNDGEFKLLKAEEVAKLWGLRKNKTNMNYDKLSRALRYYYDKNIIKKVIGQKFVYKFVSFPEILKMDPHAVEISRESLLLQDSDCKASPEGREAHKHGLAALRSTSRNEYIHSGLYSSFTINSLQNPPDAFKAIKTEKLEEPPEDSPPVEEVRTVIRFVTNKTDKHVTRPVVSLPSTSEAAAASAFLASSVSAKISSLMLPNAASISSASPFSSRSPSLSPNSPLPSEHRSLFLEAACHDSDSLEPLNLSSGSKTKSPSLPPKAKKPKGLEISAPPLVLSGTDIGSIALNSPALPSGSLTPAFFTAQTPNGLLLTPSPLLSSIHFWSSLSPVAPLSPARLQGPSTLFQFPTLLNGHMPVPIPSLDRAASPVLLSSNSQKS
The gist of the method: as §1

Assay [7] concerns the target T5, ELK4 (Homo sapiens, UniProt P28324-2 1-405).
T5 sequence: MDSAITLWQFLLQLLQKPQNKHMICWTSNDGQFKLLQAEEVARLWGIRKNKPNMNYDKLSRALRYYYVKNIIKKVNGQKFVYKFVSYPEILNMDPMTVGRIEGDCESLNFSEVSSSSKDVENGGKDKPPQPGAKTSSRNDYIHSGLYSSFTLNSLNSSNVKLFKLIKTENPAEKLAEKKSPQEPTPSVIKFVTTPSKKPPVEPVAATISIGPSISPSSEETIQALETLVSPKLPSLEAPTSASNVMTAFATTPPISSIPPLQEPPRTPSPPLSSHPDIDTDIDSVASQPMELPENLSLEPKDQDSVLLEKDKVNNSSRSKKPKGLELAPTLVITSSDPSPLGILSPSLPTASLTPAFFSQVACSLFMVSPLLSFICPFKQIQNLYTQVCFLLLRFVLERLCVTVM
The gist of the method:
as §1

Assay [8] concerns the target T6, ERF (Homo sapiens, UniProt P50548 1-548).
T6 sequence: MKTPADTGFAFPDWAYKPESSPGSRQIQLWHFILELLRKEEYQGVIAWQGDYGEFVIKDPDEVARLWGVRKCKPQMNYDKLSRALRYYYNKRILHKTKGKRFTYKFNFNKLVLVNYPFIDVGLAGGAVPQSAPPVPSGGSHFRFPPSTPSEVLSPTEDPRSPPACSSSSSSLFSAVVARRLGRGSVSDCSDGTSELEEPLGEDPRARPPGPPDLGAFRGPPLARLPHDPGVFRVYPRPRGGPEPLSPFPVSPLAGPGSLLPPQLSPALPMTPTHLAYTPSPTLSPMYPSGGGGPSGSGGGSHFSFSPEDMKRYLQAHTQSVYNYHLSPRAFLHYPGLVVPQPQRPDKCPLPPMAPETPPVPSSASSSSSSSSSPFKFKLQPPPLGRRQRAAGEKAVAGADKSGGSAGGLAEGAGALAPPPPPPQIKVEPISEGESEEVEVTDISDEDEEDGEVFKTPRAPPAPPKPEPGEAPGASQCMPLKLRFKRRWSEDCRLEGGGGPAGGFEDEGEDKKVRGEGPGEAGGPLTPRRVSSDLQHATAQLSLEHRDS
The gist of the method:
as §1

Assay [9] has as its target T7, ETV3L (Homo sapiens, UniProt Q6ZN32 1-361).
T7 sequence: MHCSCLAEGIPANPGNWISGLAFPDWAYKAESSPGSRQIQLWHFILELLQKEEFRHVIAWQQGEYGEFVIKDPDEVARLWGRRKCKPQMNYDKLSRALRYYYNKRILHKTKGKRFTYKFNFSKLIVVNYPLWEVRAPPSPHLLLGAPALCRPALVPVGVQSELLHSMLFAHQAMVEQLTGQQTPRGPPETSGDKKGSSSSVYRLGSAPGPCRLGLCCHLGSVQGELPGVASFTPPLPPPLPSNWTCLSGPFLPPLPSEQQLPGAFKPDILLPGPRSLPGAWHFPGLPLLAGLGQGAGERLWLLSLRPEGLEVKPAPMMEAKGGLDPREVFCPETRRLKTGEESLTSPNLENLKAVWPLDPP
The gist of the method:
as §1

Assay [10] deals with T8, ETS2 (Homo sapiens, UniProt P15036 1-469).
T8 sequence: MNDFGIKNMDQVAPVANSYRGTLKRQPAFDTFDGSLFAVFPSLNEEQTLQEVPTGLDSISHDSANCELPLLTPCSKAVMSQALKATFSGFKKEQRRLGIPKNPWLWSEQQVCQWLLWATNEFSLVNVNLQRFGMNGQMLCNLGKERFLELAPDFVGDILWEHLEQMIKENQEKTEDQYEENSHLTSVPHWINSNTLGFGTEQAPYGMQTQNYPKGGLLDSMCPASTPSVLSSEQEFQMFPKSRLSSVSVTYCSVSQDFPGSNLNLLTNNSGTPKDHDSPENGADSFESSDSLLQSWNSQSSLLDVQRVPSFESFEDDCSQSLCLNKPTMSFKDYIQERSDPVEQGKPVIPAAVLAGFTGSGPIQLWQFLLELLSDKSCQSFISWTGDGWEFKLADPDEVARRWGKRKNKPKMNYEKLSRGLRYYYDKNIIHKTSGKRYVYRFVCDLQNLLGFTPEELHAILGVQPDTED
The gist of the method:
as §1

Assay [11] has as its target T9, SPDEF (Homo sapiens, UniProt O95238 1-335).
T9 sequence: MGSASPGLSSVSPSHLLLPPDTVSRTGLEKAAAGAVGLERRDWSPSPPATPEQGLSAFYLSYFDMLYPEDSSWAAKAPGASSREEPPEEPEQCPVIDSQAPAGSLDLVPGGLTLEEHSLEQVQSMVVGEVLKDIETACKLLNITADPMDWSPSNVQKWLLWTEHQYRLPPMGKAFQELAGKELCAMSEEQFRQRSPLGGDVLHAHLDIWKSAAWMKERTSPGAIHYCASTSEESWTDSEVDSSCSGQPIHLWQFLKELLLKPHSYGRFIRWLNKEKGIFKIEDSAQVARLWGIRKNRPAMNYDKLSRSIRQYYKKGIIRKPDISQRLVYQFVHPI
The gist of the method:
as §1

For assay [12], the target named is T10, ETV7 (Homo sapiens, UniProt Q9Y603 1-341).
T10 sequence: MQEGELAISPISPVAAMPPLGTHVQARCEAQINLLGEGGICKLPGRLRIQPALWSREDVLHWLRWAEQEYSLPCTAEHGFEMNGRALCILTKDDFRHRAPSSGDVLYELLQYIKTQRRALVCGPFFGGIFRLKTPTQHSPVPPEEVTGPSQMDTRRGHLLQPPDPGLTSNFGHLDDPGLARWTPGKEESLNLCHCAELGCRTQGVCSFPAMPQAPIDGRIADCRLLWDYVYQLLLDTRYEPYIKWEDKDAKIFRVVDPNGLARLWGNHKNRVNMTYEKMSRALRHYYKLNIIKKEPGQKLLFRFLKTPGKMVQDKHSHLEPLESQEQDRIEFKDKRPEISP
The gist of the method: as §1

Assay [13] concerns the target ETV6 (Homo sapiens, UniProt P41212 1-452). The gist of the method: as §1
Assay [14] concerns the target T11, ELF3 (Homo sapiens, UniProt P78545 1-371).
T11 sequence: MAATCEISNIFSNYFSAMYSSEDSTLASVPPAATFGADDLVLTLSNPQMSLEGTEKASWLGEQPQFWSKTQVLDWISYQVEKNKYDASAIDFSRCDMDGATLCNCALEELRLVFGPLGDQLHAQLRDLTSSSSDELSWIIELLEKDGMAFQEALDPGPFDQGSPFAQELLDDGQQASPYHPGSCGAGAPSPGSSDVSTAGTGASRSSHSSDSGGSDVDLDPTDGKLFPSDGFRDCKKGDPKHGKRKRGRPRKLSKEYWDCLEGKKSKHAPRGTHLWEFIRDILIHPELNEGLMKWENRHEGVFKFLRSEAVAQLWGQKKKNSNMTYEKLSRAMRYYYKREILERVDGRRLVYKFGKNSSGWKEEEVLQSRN
The gist of the method:
as §1

Chain of ELF1 (P32519 whole entry): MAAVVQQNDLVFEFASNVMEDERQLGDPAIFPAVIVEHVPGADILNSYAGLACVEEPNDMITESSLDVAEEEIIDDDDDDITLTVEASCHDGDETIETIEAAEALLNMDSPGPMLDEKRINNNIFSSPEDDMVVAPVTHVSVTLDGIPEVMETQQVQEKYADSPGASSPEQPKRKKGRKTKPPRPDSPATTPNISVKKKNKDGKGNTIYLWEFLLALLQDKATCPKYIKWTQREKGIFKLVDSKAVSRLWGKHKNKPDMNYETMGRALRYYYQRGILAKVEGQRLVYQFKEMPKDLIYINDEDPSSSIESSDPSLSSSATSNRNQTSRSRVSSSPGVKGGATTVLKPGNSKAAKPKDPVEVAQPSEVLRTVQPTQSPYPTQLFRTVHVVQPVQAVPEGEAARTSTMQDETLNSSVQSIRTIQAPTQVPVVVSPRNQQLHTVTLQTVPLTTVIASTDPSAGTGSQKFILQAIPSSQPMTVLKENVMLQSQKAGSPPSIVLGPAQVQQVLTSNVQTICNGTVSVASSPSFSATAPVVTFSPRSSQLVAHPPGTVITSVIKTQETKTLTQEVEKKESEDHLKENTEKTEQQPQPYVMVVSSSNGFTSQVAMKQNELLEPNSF
Chain of SPIB (Q01892 whole entry): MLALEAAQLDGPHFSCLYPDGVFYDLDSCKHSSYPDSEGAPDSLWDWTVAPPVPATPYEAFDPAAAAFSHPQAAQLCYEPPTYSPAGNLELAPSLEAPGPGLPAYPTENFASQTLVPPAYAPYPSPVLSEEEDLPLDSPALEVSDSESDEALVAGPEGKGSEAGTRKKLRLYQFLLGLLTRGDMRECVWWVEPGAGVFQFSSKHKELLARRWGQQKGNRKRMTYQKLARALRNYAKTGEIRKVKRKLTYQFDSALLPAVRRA
Chain of ETV6 (P41212 whole entry): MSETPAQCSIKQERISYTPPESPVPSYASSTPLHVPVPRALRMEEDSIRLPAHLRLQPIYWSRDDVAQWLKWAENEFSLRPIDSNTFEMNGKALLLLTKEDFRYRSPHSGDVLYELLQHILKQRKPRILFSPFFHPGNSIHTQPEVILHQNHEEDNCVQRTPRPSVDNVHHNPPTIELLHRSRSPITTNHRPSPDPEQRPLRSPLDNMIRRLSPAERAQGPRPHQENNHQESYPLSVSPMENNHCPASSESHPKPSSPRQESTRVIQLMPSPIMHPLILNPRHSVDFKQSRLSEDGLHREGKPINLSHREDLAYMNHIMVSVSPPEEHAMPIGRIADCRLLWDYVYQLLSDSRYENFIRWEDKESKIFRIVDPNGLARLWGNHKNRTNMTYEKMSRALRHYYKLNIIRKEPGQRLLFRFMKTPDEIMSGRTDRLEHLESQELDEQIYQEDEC

Regarding GATTAA, the binding signal in assay [1] is 1.04 fold enrichment (6-mer frequency, TF over GST control); in assay [2], 1.04 fold enrichment (6-mer frequency, TF over GST control); in [3], 1.02 fold enrichment (6-mer frequency, TF over GST control); in assay [4], 1.01 fold enrichment (6-mer frequency, TF over GST control); in assay [5], 1.02 fold enrichment (6-mer frequency, TF over GST control); in assay [6] it was 1.13 fold enrichment (6-mer frequency, TF over GST control). Also, the binding signal was 1.06 fold enrichment (6-mer frequency, TF over GST control) in assay [7]; 1.04 fold enrichment (6-mer frequency, TF over GST control) in [8]; 1.1 fold enrichment (6-mer frequency, TF over GST control) in [9]; 1.01 fold enrichment (6-mer frequency, TF over GST control) in assay [10]; 1.08 fold enrichment (6-mer frequency, TF over GST control) in [11]; 1.01 fold enrichment (6-mer frequency, TF over GST control) in assay [12]. Moreover, the binding signal in [13] was 1.12 fold enrichment (6-mer frequency, TF over GST control).
Turning to TAGGTA, the binding signal in assay [1] was 1.06 fold enrichment (6-mer frequency, TF over GST control); in assay [14], 1.12 fold enrichment (6-mer frequency, TF over GST control); in assay [8] it was 1.08 fold enrichment (6-mer frequency, TF over GST control); in [9], 1.01 fold enrichment (6-mer frequency, TF over GST control); in assay [10] it was 1.03 fold enrichment (6-mer frequency, TF over GST control); in [11], 1.02 fold enrichment (6-mer frequency, TF over GST control). For the same sequence, the binding signal in assay [12] is 1.1 fold enrichment (6-mer frequency, TF over GST control).
